The values below come from PubChem BioAssay (NCI).

Each structure is given as a SMILES string. This is part of a sample that, as a whole, favours compounds with a hit. Of some 83,000 tested, about 20% had one in any assay.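 Single-concentration screen, 48 h exposure, 96-well plates. Endpoint: percent growth. Below 10 = active.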 Unmarked numbers belong to inactive results. The source made the active and inactive calls.

Among the test systems are NCI-H23 lung; NCI-H226 lung; NCI-H322M lung; HOP-62 NSCLC; NCI-H460 lung; HOP-92 NSCLC; NCI-H522 lung; A549/ATCC NSCLC; 786-0 renal; COLO 205 colon.
Common to all, as to experiment: NCI-60 one-dose screen, 48 h (100 = growth as untreated, 0 = no growth, -100 = all killed)
Holding throughout (conditions): 10 µM unless noted

With `Cc1ccc2ccccc2c1C[n+]1ccccc1`, the growth in the assay on NCI-H23 lung is 86.5%; in the assay on NCI-H226 lung, 99.3%; in the assay on NCI-H322M lung, 109%; in the assay on HOP-62 NSCLC it was 84.8%; in the assay on NCI-H460 lung, 114%; with HOP-92 NSCLC, 79.3%. Also, the growth with NCI-H522 lung is 100%; with A549/ATCC NSCLC, 99.1%; in the assay on 786-0 renal it was 102%; in the assay on COLO 205 colon, 112%.

For `Clc1cccc(-c2cc(-c3ccc4c(c3)OCCO4)[nH]n2)c1`, the growth is 40% [25 µM] in the assay with NCI-H23 lung; 34.8% [25 µM] in the assay on NCI-H226 lung; 37.2% [25 µM] in the assay on NCI-H322M lung; 26.6% [25 µM] in the assay on HOP-62 NSCLC; 12.1% [25 µM] with NCI-H460 lung; 55.4% [25 µM] in the assay with HOP-92 NSCLC. In addition, the growth is 0.794% [25 µM] (active) with NCI-H522 lung, 41.2% [25 µM] in the assay on A549/ATCC NSCLC, 56.8% [25 µM] with 786-0 renal and 11.9% [25 µM] in the assay on COLO 205 colon.

Consider `Clc1cc(Cl)cc(-c2ccc(-c3ccc(/C=N/NC4=NCCN4)cc3)s2)c1`, for which the growth in the assay on NCI-H23 lung is 39.1%; in the assay with NCI-H226 lung, 85.1%; in the assay with NCI-H322M lung, 98.3%; with HOP-62 NSCLC it was 71%; in the assay on NCI-H460 lung, 4.5% (active); in the assay on HOP-92 NSCLC it was 38.9%. The growth is 71.4% in the assay on NCI-H522 lung, -22.4% (active) in the assay on A549/ATCC NSCLC, 75.8% with 786-0 renal and -17.1% (active) in the assay with COLO 205 colon.

Consider `Cc1ccc(S(=O)(=O)NC(=O)n2cc(-c3ccncc3)c(-c3ccc(Cl)c(O)c3)n2)cc1`, for which the growth with NCI-H23 lung was 108%; with NCI-H226 lung it was 98.6%; in the assay with NCI-H322M lung it was 111%; with HOP-62 NSCLC, 116%; in the assay with NCI-H460 lung, 111%; in the assay on HOP-92 NSCLC, 99%. Further, the growth with NCI-H522 lung was 91.3%; in the assay with A549/ATCC NSCLC, 99.6%; in the assay on 786-0 renal, 95.4%; with COLO 205 colon, 113%.

As for `CCOC(=O)/C(C#N)=C1/C(=O)Nc2ccccc21`, the growth was 108% in the assay with NCI-H23 lung; 116% in the assay on NCI-H226 lung; 127% in the assay with NCI-H322M lung; 104% in the assay with HOP-62 NSCLC; 120% in the assay with NCI-H460 lung; 110% in the assay with HOP-92 NSCLC. The growth with NCI-H522 lung was 183%; with A549/ATCC NSCLC it was 112%; with 786-0 renal, 124%; in the assay on COLO 205 colon, 118%.

For the compound `O=c1ccn(-c2ncnc3nc[nH]c23)cc1`, the growth with NCI-H23 lung was 92.1%; in the assay on NCI-H226 lung it was 88.8%; in the assay with NCI-H322M lung it was 97.5%; in the assay with HOP-62 NSCLC, 89.8%; with NCI-H460 lung, 113%; in the assay on HOP-92 NSCLC it was 72.9%. Also, the growth is 80.4% in the assay on NCI-H522 lung, 35.8% in the assay on A549/ATCC NSCLC, 97.1% with 786-0 renal and 101% with COLO 205 colon.

`COc1ccc(S(=O)(=O)n2cc(C(=O)C(=O)Nc3ccncc3)c3ccccc32)cc1F`: the growth is 65.2% in the assay with NCI-H23 lung; 82.9% in the assay on NCI-H226 lung; 88.6% in the assay on NCI-H322M lung; 61.4% with HOP-62 NSCLC; 69.5% in the assay with NCI-H460 lung; 62.1% with HOP-92 NSCLC. The growth with NCI-H522 lung is 65.3%; in the assay with A549/ATCC NSCLC it was 71%; in the assay with 786-0 renal, 84.7%; in the assay on COLO 205 colon, 94%.

For the compound `Cc1csc(NC(c2ccccc2)c2c(C)nc3ccccn23)n1` (stereo not given), the growth is 95.6% with NCI-H23 lung; 94.8% in the assay on NCI-H226 lung; 104% in the assay with NCI-H322M lung; 95.4% in the assay with HOP-62 NSCLC; 102% in the assay with NCI-H460 lung; 68.4% in the assay on HOP-92 NSCLC. For the same compound, the growth in the assay on NCI-H522 lung is 95.3%; in the assay with A549/ATCC NSCLC it was 99.1%; in the assay with 786-0 renal it was 100%; with COLO 205 colon, 106%.

In the case of `C=C1CCC2C(C)(CO)C(O)CCC2(C)C1C/C=C1/C(=O)OCC1O/C=C/c1ccccc1` (stereo not given), the growth with NCI-H23 lung is 87.7%; with NCI-H226 lung, 83.7%; in the assay on NCI-H322M lung, 94.7%; in the assay with HOP-62 NSCLC, 104%; in the assay with NCI-H460 lung, 75.2%; in the assay with HOP-92 NSCLC, 76.1%. For the same compound, the growth with NCI-H522 lung was 60.3%; with A549/ATCC NSCLC it was 71.8%; in the assay with 786-0 renal it was 93.1%; in the assay with COLO 205 colon, 101%.
